Beta2AR agonist = beta2AR agonists driving receptor internalization, primary screen, cell-based, FAP fluorogen, flow cytometry; AID 504454, 2011; Beta-2 adrenergic receptor (Homo sapiens), P07550; 340,000 tested, 0.43% active; response, % (no concentration beside the values); Am2.2-beta2AR cells;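 active = response above a set limit, near 3 SD of response in nonfluorescent compounds, cut at about 42% in these data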
Target sequence (P07550 whole entry, looked up): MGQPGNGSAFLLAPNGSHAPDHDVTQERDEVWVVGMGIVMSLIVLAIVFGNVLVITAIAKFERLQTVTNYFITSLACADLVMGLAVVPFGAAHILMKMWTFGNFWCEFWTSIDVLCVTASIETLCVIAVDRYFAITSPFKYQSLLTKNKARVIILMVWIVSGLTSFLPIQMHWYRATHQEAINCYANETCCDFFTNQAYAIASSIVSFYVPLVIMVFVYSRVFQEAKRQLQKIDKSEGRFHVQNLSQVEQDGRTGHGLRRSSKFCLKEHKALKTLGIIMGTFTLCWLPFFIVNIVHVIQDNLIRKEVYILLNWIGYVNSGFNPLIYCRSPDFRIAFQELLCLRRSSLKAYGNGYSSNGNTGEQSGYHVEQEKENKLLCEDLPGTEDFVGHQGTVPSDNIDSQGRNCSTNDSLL
tim10-1 inh = growth inhibitors of tim10-1 mutant yeast, primary screen, luminescence, uHTS | S. cerevisiae tim10-1 ts strain growth, BacTiter-Glo, 24 h | inhibition, % at 20 µM | 330,000 tested, 2.2% active;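 active = inhibition of at least 40%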;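 also: mutant grown at 25 °C; 0% = DMSO wells with yeast and 100% = wells holding no yeast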
tim23-1 inh = growth inhibitors of tim23-1 mutant yeast, primary screen, luminescence, uHTS; 330,000 tested, 1.3% active; S. cerevisiae tim23-1 growth, BacTiter-Glo luminescence, 24 h; inhibition, % at 20 µM; AID 463212, 2010;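 active = growth inhibition of the mutant yeast at or above 50%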;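 also: temperature-sensitive mutant grown at 25 °C; plate controls were DMSO-treated mutant yeast for no effect and medium wells lacking yeast for full effect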
TIM10 inh = growth inhibitors of isogenic TIM10 control yeast, primary screen, counter-screen for tim10-1 yeast inhibitor project, luminescence, uHTS; S. cerevisiae TIM10 strain growth, BacTiter-Glo luminescence, 24 h; inhibition, % at 10 µM; 330,000 tested, 1.4% active; AID 463195, 2010;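 active = inhibition of 40% or more at the single tested concentration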;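 also: wild-type TIM10 isogenic control strain grown at permissive 25 °C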
PfHsp90 set2 = growth inhibition of PfHsp90-expressing yeast, primary screen, antimalarial PfHsp90 inhibitor project, S. cerevisiae, BacTiter-Glo luminescence, single point, set 2; 310,000 tested, 0.32% active; BacTiter-Glo ATP, 48 h; yeast lacking PDR1 and PDR3 efflux regulators; inhibition, % at 9.4 µM; AID 504621, 2011;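 active = every replicate shows inhibition above about 80%, whatever the replicate mean, limit read from the data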;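 also: 0% = DMSO neutral controls and 100% = 20 µM radicicol positive controls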
tim10-1 confirm = growth inhibitors of tim10-1 mutant yeast, confirmation, single concentration, luminescence, S. cerevisiae. shares compounds with tim10-1 inh. S. cerevisiae tim10-1 ts strain growth, BacTiter-Glo, 24 h. inhibition, % at 20 µM. 7,400 tested, 56% active. AID 463213, 2010;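 active = inhibition of yeast growth at or above a set limit in either of two repeat tests at 20 µM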;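 also: tim10-1 mutant grown at permissive 25 °C to find synthetic lethal compounds; 0% = DMSO yeast wells and 100% = medium wells without yeast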
TIM10 conf = growth inhibitors of wild-type TIM10 yeast, confirmation, counter-screen for tim10-1 synthetic lethality project, single concentration, luminescence, S. cerevisiae; shares compounds with TIM10 inh; S. cerevisiae tim10 strain growth, BacTiter-Glo luminescence, 24 h; inhibition, % at 10 µM; 4,600 tested, 63% active;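 active = inhibition of yeast growth at or above a set limit in either of two replicates at 10 µM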;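 also: this counterscreen used the strain with wild-type TIM10; 0% = yeast with DMSO and 100% = medium wells lacking yeast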
Starred values were filed as active, the others as inactive; ? = inconclusive; nt = no result given. Compounds with a hit are over-represented: about 3.8% of the library has one in this group of screens.

SMILES	Beta2AR agonist	tim10-1 inh	tim23-1 inh	TIM10 inh	PfHsp90 set2	tim10-1 confirm	TIM10 conf
Cc1ccc(NC(=O)CC2(CC(=O)O)CCCC2)c(C)c1	6	-2	0	0	-14	nt	nt
COc1ccccc1OCC(=O)NCC1CCCN(Cc2cnn(C(C)C)c2)C1 (stereo unspecified)	-1	7	4	-9	nt	nt	nt
Cc1ccc(Cl)cc1N1CCN(C(=O)c2ccc3nc[nH]c3c2)CC1	1	31	40	48*	-6	nt	37*
CCOC(=O)c1c(NC(C)=O)sc2c(O)cccc12	-3	45*	17	50*	-8	17	38*
CC1CCc2c(sc(NC(=O)c3ccc(N4C(=O)CCC4=O)cc3)c2C(N)=O)C1 (stereo unspecified)	13	6	17	15	7	nt	nt
COc1ccccc1N1CCN(C(=O)/C=C/c2c(Cl)nc3ccccn23)CC1	-20	59*	44	42*	-10	51*	36*
Cc1ccc(SCC(=O)OCc2csc(CC(=O)Nc3ccccc3C)n2)cc1C	-1	24	31	4	-9	nt	nt
COc1ccccc1Nc1nnc(SCC(=O)c2c(N)n(C3CC3)c(=O)[nH]c2=O)s1	1	-17	-20	0	-15	nt	nt
COc1ccc(C2CC2/C(=N/OC(=O)c2cccs2)c2ccccc2)cc1 (stereo unspecified)	6	63*	45	63*	-14	59*	64*
CC(=O)c1ccc(NC(=S)NC2CCCC(C)C2C)cc1 (stereo unspecified)	1	45*	45	47*	2	43*	36*
Cc1onc(-c2ccccc2Cl)c1C(=O)N1CCCCC1	2	4	9	15	0	nt	nt
CN(C)CCCN(C(=O)c1ccc(S(=O)(=O)N2CCc3ccccc3C2)cc1)c1nc2ccc(F)cc2s1	49*	59*	30	57*	nt	36*	45*
COc1ccc2nc3oc(C(=O)NC4CCN(Cc5ccccc5)CC4)cc3cc2c1	17	52*	34	74*	6	50*	44*
Oc1ccc(Br)cc1C=Nc1ccc(Cl)cc1	10	17	48	18	-26	nt	nt
COc1ccccc1NCC(O)Cn1c2ccccc2c2ccccc21 (stereo unspecified)	2	52*	-23	42*	-50	29	40*
Clc1ccc(-n2nnnc2-c2cnc3ccc(Cl)cc3c2-c2ccccc2)cc1	2	-24	38	1	6	nt	nt
CCC(=O)Nc1ccc(C(=O)NNC(=O)c2ccccc2)cc1	-4	-7	26	0	2	nt	nt
O=C(c1ccc2c3n(nc2c1)-c1ccccc1CO3)N1CCOCC1	3	48*	49	41*	29	51*	31*
S=C(NN=C(c1ccccc1)c1ccccn1)N(Cc1ccccn1)Cc1ccccn1	0	nt	nt	nt	?	nt	nt
COc1ccc(C)c2sc(N3CCCC3)nc12	3	44*	46	44*	nt	33*	26
COc1ccc(NC(=O)C(=O)N/N=C/c2cccnc2)c(OC)c1	7	5	9	6	14	nt	nt
Cc1[nH]c(=S)sc1Cc1ccc(Cl)c(Cl)c1	nt	28	18	42*	nt	nt	-13
O=Nc1nc2ncccn2c1-c1ccccc1	2	nt	nt	nt	-25	nt	nt
Cc1oc(=O)c(NC(=O)c2cccc(Cl)c2)cc1C(=O)c1ccccc1	5	62*	48	51*	nt	62*	43*
N/C(=N\OC(=O)CC1CCCCC1)c1ccc(Cl)cc1	2	42*	26	44*	nt	57*	34*
SMILES	Beta2AR agonist	tim10-1 inh	tim23-1 inh	TIM10 inh	PfHsp90 set2	tim10-1 confirm	TIM10 conf
Cc1cccc(CN2C(=O)[C@H]3Cc4c([nH]c5ccccc45)C(C)(C)N3C2=O)c1	20	44*	48	43*	nt	35*	35*
COc1ccc(C(=O)/C=C/c2ccc(C)cc2)c(OC(=O)c2ccc([N+](=O)[O-])cc2)c1	1	15	7	-1	11	nt	nt
Cc1cc(/C=N/NC(N)=S)c(C)n1-c1ccc(Cl)c(Cl)c1	10	9	-23	-5	-47	nt	nt
CNc1ccc(/C=C2\CSc3ccccc3C2=O)cc1[N+](=O)[O-]	-3	45*	29	46*	nt	40*	25
Cc1ccc2nc(-c3ccccc3)c(CN3CCN(c4ccccc4F)CC3)n2c1	-6	56*	49	51*	-17	42*	37*
COc1cc(C)c(S(=O)(=O)NOCc2ccccc2)c(C)c1C	-1	7	36	-3	0	nt	nt
O=C(Nc1ccc2nc(-c3cccnc3)[nH]c2c1)c1ccco1	-29	-20	-12	6	24	nt	nt
CC[C@]12c3[nH]c4ccc(Cl)cc4c3CCN1C(=O)[C@@H](CC(=O)NC/C=C(\C)CCC=C(C)C)C[C@@H]2C(=O)N1CCN(C(=O)C2CC2)CC1	6	13	37	3	-10	nt	nt
O=C(c1cccc2ccccc12)n1nnc2ccccc21	nt	66*	0	59*	nt	61*	73*
O=C(CCl)c1ccc2c(c1)CCN2C(=O)C1CC1	nt	9	-7	60*	nt	nt	74*
O=C1c2ccccc2C(=O)c2c1ccc1c(=O)n(C3CCCCC3)[nH]c21	3	50*	44	50*	-13	39*	54*
Cc1cccnc1Nc1nc(-c2ccccc2)cs1	0	8	50	1	-7	nt	nt
CCOc1ccc(N2C(=O)CC(N)C2=O)cc1 (stereo unspecified)	-5	73*	40	72*	-19	69*	70*
O=C(COc1cccc(C(F)(F)F)c1)Nc1ccc(S(=O)(=O)N2CCCC2)cc1	1	50*	40	68*	-12	53*	51*
COc1cc(Nc2c3ccccc3nc3ccccc23)cc(OC)c1OC	22	78*	38	60*	-28	76*	38*
C/C(=N\NC(=S)NCc1ccccc1)c1ccc(Br)cc1	-4	49*	13	40	-2	24	32*

Compound activity (PubChem BioAssay)
